# In the library only some 18% were active in any assay of this set; here they are far more common.
# CtBP-E1A blk: inhibitors of CtBP/E1A interaction. activity change, % (concentration not given with the values). 340,000 tested, 0.49% active. AID 651724. AlphaScreen GST-E1A/His-CtBP binding, 1536-well; hits give low values; in the data active = activity change below about -65%; inconclusive = mostly about -30% to -63%
#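 GST-E1A and His-tagged CtBP (125 nM each as 5X stock) were preincubated with pin-transferred compound for 2 h at 37 °C in the dark, then glutathione donor and nickel acceptor beads were added for 1 h before AlphaScreen reading.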
# Six1-Eya2 blk: inhibitors of human Six1/Eya2 interaction; Q15475+O00167; AlphaScreen GST-Six1/His-Eya2 binding, biochemical; hits give low values; activity change, % (no concentration beside the values); 360,000 tested, 0.56% active; AID 651725; in the data active = activity change below about -65%; inconclusive = mostly about -30% to -63%
#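 AlphaScreen with GST-Six1 and His-Eya2 (5X mix: 250 nM and 500 nM), glutathione donor and nickel acceptor beads; buffer 50 mM Tris pH 8.0, 300 mM NaCl, 1 mM TCEP; 1 h at 37 C in the dark.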
# DT40 TDP1 no CPT: qHTS for Inhibitors of human tyrosyl-DNA phosphodiesterase 1 (TDP1): qHTS in cells in absence of CPT; DT40 Tdp1-/- hTDP1 cells, no CPT, ATP luminescence, 48 h; 420,000 tested, 15% active; AID 686978, 2013; Potency, µM (series often up to 46.2 µM), for the others: at the highest dose activity change, negative = growth inhibition, actives largely listed as inhibitors; also: potency is read from the fitted curve at half-maximal effect; nearly all actives have a fitted effect of over 55% in size
#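 Camptothecin absent (DMSO only). Human TDP1-complemented DT40 knockout cells, 400 cells/well, 37 °C for minimum 48 hr; ATP measured via CellTiter-Glo, 30 min dark incubation, luminescence.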
# DT40 TDP1 CPT: growth inhibition of DT40 Tdp1-/-;hTDP1 cells with camptothecin (screen for TDP1 inhibitors); Potency, µM (top dose mostly 46.2 µM), without a hit: at the top dose activity change, negative = growth inhibition, hits mostly inhibitors; 420,000 tested, 12% active; chicken DT40 Tdp1-/-;hTDP1 cells + 20 nM CPT, ATP luminescence, 48 h; AID 686979; also: potency is read from the fitted curve at half-maximal effect; nearly all actives have a fitted effect of over 55% in size
#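 Cell growth measured by CellTiter-Glo luminescence after a minimum 48 h, 37 C compound exposure with 20 nM CPT in Tdp1-knockout DT40 cells stably expressing hTDP1, seeded 400/well; qHTS titration format.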
# IL1B secr inh: blocks inflammasome-driven IL-1 beta release; AID 743279; 360,000 tested, 4.7% active; activity change, % at 57.5 µM; THP-1 LPS/ATP IL-1B secretion, AlphaLISA, 16 h; hits give low values; in the data active = activity change below about -50%; inconclusive = mostly about -30% to -49%
#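 THP-1 cells pretreated 1 hr with compounds (up to 57.5 uM final), then stimulated with LPS (250 ng/mL final) plus ATP (1.25 mM final); secreted IL-1B measured by AlphaLISA after 16 hr, decreased signal indicating inhibition.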
# TDP1 inh: TDP1 (human) enzyme inhibition; Q9NUW8; AID 485290; recombinant TDP1, AlphaScreen DNA substrate cleavage; Potency, µM (doses to about 130 µM), for the others: at the top dose activity change, negative = inhibition, hits mostly inhibitors; 350,000 tested, 0.28% active; also: potency is read from the fitted curve at half-maximal effect; nearly all actives have a fitted effect of over 40% in size
#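 Compounds were preincubated with Tdp1 (1 nM final) for 15 min at room temperature before substrate (15 nM final) started a 5 min reaction; beads (10 ug/ml final) were then added for 10 min before AlphaScreen detection.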
# Active calls of the source: *; ? = inconclusive; · = not tested or not shown; [ ] = another dose, or the depositor's remark. Unless noted, calls follow the shape of the dose curve; as a rule, active = well fitted curve in the direction sought with a large enough effect; inconclusive = small, poorly fitted or top-dose-only effect, or another doubt; inactive = no such curve, though single readings can be large; an effect the other way counts as inactive or inconclusive. % is scaled to controls: 0 for no effect and ±100 for the full control effect.
SMILES,CtBP-E1A blk,Six1-Eya2 blk,DT40 TDP1 no CPT,DT40 TDP1 CPT,IL1B secr inh,TDP1 inh
CC(=O)c1ccc(OC2(C)CCN(Cc3cc4ccccc4[nH]3)C2)cc1 (stereo not given),-5,-8,8.2µM*,4.1µM*,17,·
COC(=O)c1ccc(C2C(Oc3ccc(OC)cc3)C(=O)N2CCc2ccc(OC)c(OC)c2)cc1 (stereo not given),6,3,-7%,-4%,15,1%
CCc1ccc(OCC(=O)N/N=C(\C)c2ccc(OC(F)F)cc2)cc1,-2,1,-27%,2%,0,-3%
C=CCOc1ccc2c(c1)CCC1C2CCC2(C)C(O)C(O)CC12 (stereo not given),0,0,?,?,-75*,·
O=C(COc1ccccc1)Nc1nnc(SCc2cc(=O)n3cc(Cl)ccc3n2)s1,·,·,1%,3%,·,3%
Cc1ccc(S(=O)(=O)Cc2ccc(C(=O)N3CCCCC3C)cc2)cc1 (stereo not given),-1,-7,-26%,-28%,17,4%
CCCCCN(C(=O)CCC(=O)OCc1cccc(C)c1)c1c(N)n(CCCC)c(=O)[nH]c1=O,8,-2,?,21µM*,-1,·
Clc1ccc(CSc2nccn2Cc2ccccc2)cc1,-17,-24,16µM*,?,-73*,4%
CCN(CC)CCNCC1C(=O)O[C@@H]2C[C@@]3(C)CCC[C@H](C)C3=C[C@H]12 (stereo not given in full),-10,5,13µM*,?,·,·
Cc1nccc2[nH]c(=O)c(C(=O)NC3CCCCC3C)cc12 (stereo not given),-10,-3,16µM*,?,-9,7%
CCOC(=O)c1ccc(NC(=S)N2CCCC2c2ccc(OC)c(OC)c2)cc1 (stereo not given),-5,-2,?,-5%,3,1%
Cc1noc(C)c1-c1cc(NCc2ccccc2)ncn1,·,·,23µM*,?,·,7%[56.1 µM]
COc1ccccc1C1=NC(c2ccc(F)cc2)N=C1C (stereo not given),0,22,?,-10%,?,4%
CCOC(=O)C[C@H]1c2ccccc2S(=O)(=O)N1Cc1cc(OC)c(OC)c(OC)c1,-3,2,10µM*,15µM*,0,·
Cc1nc(NC(C)c2ccccc2)sc1C(=O)Nc1ccccc1 (stereo not given),-21,-26,-21%,?,-52*,6%
CCOC(=O)c1cc(-c2ccccc2)n(-c2cccc(C(=O)N(C)c3ccc(C)cc3)c2)c1C,·,·,8.2µM*,-80%,·,9%
COC(Cn1c2c(c3cc(C)ccc31)CCCC2NCc1ccccc1)OC (stereo not given),·,-12,15µM*,?,12,·
COc1ccc(N/N=C(\C#N)C(N)=O)cc1,-10,3,-1%,11%,-15,6%
COc1cccc(NC(=S)NN2C(C)CCCC2C)c1 (stereo not given),-3,4,4%,-6%,10,5%
O=C(Nc1nc2ccccc2n1CCN1CCCCC1)C1CCCCC1,-3,6,?,?,-22,3%
Cc1csc[n+]1CC(=O)c1ccc(I)cc1,·,·,?,16µM*,·,·
NC[C@H]1O[C@@H](n2ccc(N)nc2=O)[C@H](O)[C@@H]1O,1,11,?,?,21,·
COc1cc(CNc2ccccc2)c([N+](=O)[O-])cc1OC,-12,-21,-26%,?,-5,·
Cc1ccc(C#N)c(SCc2ccccc2F)n1,4,31,-2%,6%,-3,·
CC1CCCN(S(=O)(=O)c2cc3c4c(c2)CCN4C(=O)CC3)C1 (stereo not given),-1,6,-28%,21%,52,·
SMILES,CtBP-E1A blk,Six1-Eya2 blk,DT40 TDP1 no CPT,DT40 TDP1 CPT,IL1B secr inh,TDP1 inh
O=C(CSc1nnnn1-c1ccc2c(c1)CCC2)NCc1cccs1,-14,-1,?,?,?,3%
COc1cc(OC)cc(C(=O)Nc2ccc(-c3nc4ccccc4s3)cc2C)c1,·,·,·,·,·,-3%
c1cncc(-c2nc(NCCCN3CCOCC3)c3c4c(sc3n2)CCC4)c1,-14,-1,23µM*,?,-129*,8%
CC(=Nc1ccc(C)cc1C)c1sc2ccccc2c1O,·,-6,18µM*,?,-8,0%
O=C(C1CC1)N1CCc2cc(S(=O)(=O)NCC3COc4ccccc4O3)ccc21 (stereo not given),2,-5,15µM*,?,-8,6%
CN(/N=C/c1cc(Br)cc(Br)c1O)c1cccc(C(F)(F)F)n1,0,-16,16µM*,7.3µM*,-10,·
COc1ccc(-n2c(=O)c3c4c(sc3n(CC(=O)C(C)(C)C)c2=O)CCCC4)c(OC)c1,·,·,?,15µM*,·,9%
CCOC(=O)c1sc2nc(CSc3ccccc3)nc(N3CCCN(C)CC3)c2c1C,·,-28,?,26µM*,?,8%
Cc1ccc(-c2nc3cnccn3c2Nc2ccc3c(c2)OCCO3)o1,-9,-7,-17%,?,49,8%
COc1cccc(NC(=O)CN(C)C(=O)c2cn(-c3ccccc3)nc2-c2cccs2)c1,-2,4,?,?,-53*,2%
CCNc1ccc(Br)cc(C(=O)/C=C/c2ccc3c(c2)OCO3)c1=O,-2,-5,?,29µM*,-12,-13%
COc1ccc2nc(NC(=O)c3nc(SC(C)C)ncc3Cl)sc2c1,·,·,-6%,-6%,·,5%
COc1ccc(N(C(=O)Cn2nnc(-c3ccccc3F)n2)C(C(=O)NCC2CCCO2)c2ccc(Cl)cc2)cc1 (stereo not given),18,-11,9.2µM*,?,13,5%
O=C(NN=C1CCCC1)c1n[nH]c2c1CCCC2,1,-1,19%,-12%,87,-3%
CC(C)(C)NC(=O)C(C1CC1)n1c(=O)c(-c2ccco2)nc2ccccc21 (stereo not given),5,7,16µM*,?,-12,·
COc1ccc(-c2ccc3c(c2)C2CC3CCN2C(=O)C(C)(C)C)cc1 (stereo not given),-1,-6,21µM*,?,-6,·
CCOc1cc(/C=N/N2C(=O)NC3(CCCCC3)C2=O)cc(Br)c1O,·,7,-23%,1%,-7,-8%
CC(C)C(=O)Nc1nnc(S(=O)(=O)N(C)c2ccc(Cl)cc2)s1,-24,2,-17%,-3%,-11,·
